From PubChem
IL1B secr inh – qHTS for Inhibitors of Inflammasome Signaling: IL-1-beta AlphaLISA Primary Screen. THP-1 LPS/ATP IL-1B secretion, AlphaLISA, 16 h; hits give low values. activity change, % at 57.5 µM. hit rate 4.7% among 360,000. AID 743279, 2014; in the data active = activity change below about -50%; inconclusive = mostly about -30% to -49%
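THP-1 cells pretreated 1 hr with compounds (up to 57.5 uM final), then stimulated with LPS (250 ng/mL final) plus ATP (1.25 mM final); secreted IL-1B measured by AlphaLISA after 16 hr, decreased signal indicating inhibition.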
TDP1 cell noCPT – qHTS for Inhibitors of human tyrosyl-DNA phosphodiesterase 1 (TDP1): qHTS in cells in absence of CPT; DT40 Tdp1-/- hTDP1 cells, no CPT, ATP luminescence, 48 h; hit rate 15% among 420,000; Potency, µM (titrated, usually from 46.2 µM), actives largely listed as inhibitors; also: nearly all actives have a fitted effect of over 55% in size
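Cells were dispensed at 400 per well, compounds added by pin tool, plates incubated ≥48 hr at 37 °C, then CellTiter-Glo added for 30 min at room temperature before luminescence reading. Line: DT40 Tdp1-/- complemented with hTDP1; camptothecin omitted.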
HepG2 tox – qHTS for Inhibitors of TGF-b: Cytotox Counterscreen | HepG2 CAGA-GFP viability, ATP luminescence, 18 h | Potency, µM (highest dose often 46.1 µM), usual class: cytotoxic | hit rate 0.76% among 410,000
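HepG2 CAGA-GFP cells (1000/well, DMEM with 1% FBS) received compound, then TGF-beta at 500 pg/mL final, and were incubated 18 hours at 37 degrees C. Viability was read by CellTiter-Glo luminescence. Media-only wells were set as complete cell-killing and DMSO as no toxicity.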
TDP1 cell CPT – qHTS for Inhibitors of human tyrosyl-DNA phosphodiesterase 1 (TDP1): qHTS in cells in presence of CPT | chicken DT40 Tdp1-/-;hTDP1 cells + 20 nM CPT, ATP luminescence, 48 h | Potency, µM (doses to about 46.2 µM), actives largely listed as inhibitors | hit rate 12% among 420,000 | AID 686979, 2013; also: nearly all actives have a fitted effect of over 55% in size
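Cell growth measured by CellTiter-Glo luminescence after a minimum 48 h, 37 C compound exposure with 20 nM CPT in Tdp1-knockout DT40 cells stably expressing hTDP1, seeded 400/well; qHTS titration format.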
TDP1 block – qHTS Assay for Inhibitors of Tyrosyl-DNA Phosphodiesterase (TDP1). hit rate 0.28% among 350,000. Tyrosyl-DNA phosphodiesterase 1 (Homo sapiens), Q9NUW8. recombinant TDP1, AlphaScreen DNA substrate cleavage. Potency, µM (series often up to 130 µM), hits mostly inhibitors; also: nearly all actives have a fitted effect of over 40% in size
Target sequence (Q9NUW8 whole entry, looked up): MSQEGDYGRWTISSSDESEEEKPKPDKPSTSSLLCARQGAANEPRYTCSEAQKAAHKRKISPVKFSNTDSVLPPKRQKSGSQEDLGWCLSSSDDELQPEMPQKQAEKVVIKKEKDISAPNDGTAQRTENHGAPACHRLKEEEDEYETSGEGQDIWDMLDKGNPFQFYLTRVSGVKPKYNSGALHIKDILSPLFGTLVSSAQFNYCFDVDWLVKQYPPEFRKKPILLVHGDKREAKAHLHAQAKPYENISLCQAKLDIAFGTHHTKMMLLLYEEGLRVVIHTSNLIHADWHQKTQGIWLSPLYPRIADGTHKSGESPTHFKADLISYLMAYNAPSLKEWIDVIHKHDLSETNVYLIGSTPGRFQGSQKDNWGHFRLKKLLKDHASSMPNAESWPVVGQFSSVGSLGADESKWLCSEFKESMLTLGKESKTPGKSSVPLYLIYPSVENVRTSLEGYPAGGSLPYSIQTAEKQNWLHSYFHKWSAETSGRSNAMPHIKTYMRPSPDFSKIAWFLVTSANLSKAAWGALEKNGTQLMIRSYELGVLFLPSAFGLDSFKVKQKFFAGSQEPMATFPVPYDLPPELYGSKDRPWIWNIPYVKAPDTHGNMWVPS
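Signal: AlphaScreen proximity between streptavidin donor and anti-FITC acceptor beads on intact substrate. Reaction: Tdp1 1 nM, substrate 15 nM final, 5 min RT after 15 min compound preincubation.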
TGFb inhibitor – qHTS for Inhibitors of TGF-b; HepG2 CAGA-GFP TGF-b/SMAD3 reporter, GFP fluorescence, 18 h; TGF-beta stimulated, 500 pg/mL final; hit rate 1.2% among 410,000; Potency, µM (highest dose often 46.1 µM), hits mostly inhibitors; also: nearly all actives have a fitted effect of over 65% in size
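HEPG2 CAGA-GFP cells (1000/well, DMEM with 1% FBS) were pre-incubated 2 h at 37 degrees C, given compound by pin tool, then stimulated with TGF-beta at 500 pg/mL final for 18 h before per-cell GFP fluorescence imaging.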
Of the large screens only hits and unclear results are named; the others gave an inactive call; ! = not confirmed by another sample. The list is not random: actives were taken first. Their share in the collection is about 18%. Unless noted, calls follow the shape of the dose curve; as a rule, active = well fitted curve in the direction sought with a large enough effect; inconclusive = small, poorly fitted or top-dose-only effect, or another doubt; inactive = no such curve, though single readings can be large; an effect the other way counts as inactive or inconclusive.

CN(C)CCc1c[nH]c2ccccc12	none (no result: IL1B secr inh, HepG2 tox, TDP1 block, TGFb inhibitor)
CCc1ccc(CNCCc2ccc(F)cc2)cc1	IL1B secr inh -83, TDP1 cell noCPT inconclusive, TDP1 cell CPT inconclusive
C[C@@H]1CN([C@H](C)CO)C(=O)c2c(c3ccccc3n2C)-c2ccccc2CO[C@H]1CN(C)Cc1ccc(-c2ccccc2)cc1	IL1B secr inh inconclusive, TDP1 cell noCPT 20.6µM, TDP1 cell CPT 18.4µM, TGFb inhibitor inconclusive (no result: TDP1 block)
O=P(O)(O)CCCl	none (no result: IL1B secr inh, TDP1 cell noCPT, HepG2 tox, TDP1 cell CPT, TGFb inhibitor)
COc1ccc(C(c2nnnn2C(C)(C)C)N2CCC3(CC2)C(=O)NCN3c2ccccc2)cc1 (stereo unspecified)	TDP1 cell noCPT inconclusive, TDP1 cell CPT inconclusive (no result: TDP1 block)
COc1ccccc1Cc1c(-c2ccc(C)cc2)nc2cc(C)c(Br)c(C)n12	TDP1 cell noCPT 16.4µM, TDP1 cell CPT 20.6µM (no result: HepG2 tox, TDP1 block, TGFb inhibitor)
CC(C)(C)c1cc(O)ccc1O	TDP1 cell noCPT 1.2µM, TDP1 cell CPT 1.7µM (no result: IL1B secr inh, HepG2 tox, TGFb inhibitor)
CCN1C[C@]2(COC(=O)c3ccccc3N3C(=O)C[C@H](C)C3=O)CC[C@H](OC)[C@@]34[C@@H]5C[C@H]6[C@H](OC)[C@H]5[C@](O)(C[C@@H]6OC)[C@@](O)([C@@H](OC)[C@@H]23)[C@@H]14	none (no result: IL1B secr inh, HepG2 tox, TGFb inhibitor)
Cc1ccc(S(=O)(=O)Nc2ccc3c(c2)CC(=O)N([C@H](C)CO)C[C@@H](C)[C@H](CN(C)S(=O)(=O)c2ccccc2)O3)cc1	TDP1 cell CPT inconclusive
O=C1NC(=O)C(=Cc2ccc(SC3CCCCC3)o2)C(=O)N1	IL1B secr inh inconclusive, TDP1 cell noCPT inconclusive, TDP1 cell CPT 16.4µM, TDP1 block inconclusive, TGFb inhibitor inconclusive
Cc1csc(NC(=O)C2CCCN(S(=O)(=O)c3ccc4c(c3)oc(=O)n4C)C2)n1 (stereo unspecified)	TDP1 cell noCPT inconclusive, TDP1 cell CPT inconclusive
O=C(Cc1ccc(S(=O)(=O)N2CCCC2)s1)N1CCN(c2ccc(F)cc2)CC1	TDP1 cell noCPT inconclusive, TDP1 cell CPT inconclusive (no result: TDP1 block)
CCCC(C)C1(CC)C(=O)N=C(S)NC1=O (stereo unspecified)	none (no result: IL1B secr inh, HepG2 tox, TGFb inhibitor)
COc1ccccc1CNCCc1ccc(F)cc1	TDP1 cell CPT inconclusive (no result: TDP1 block)
CC(C)C[C@H](NC(=O)CNC(=O)[C@H](CCC(N)=O)NC(=O)[C@H](Cc1ccc(O)cc1)NC(=O)[C@@H](NC(=O)[C@H](Cc1ccc(O)cc1)NC(=O)CNC(=O)[C@@H](N)CCCN=C(N)N)C(C)C)C(=O)O	none (no result: IL1B secr inh, TDP1 cell noCPT, HepG2 tox, TDP1 cell CPT, TGFb inhibitor)
Cc1ccc(OP(=O)(Oc2ccc(C)cc2)Oc2ccc(C)cc2)cc1	none (no result: IL1B secr inh, TDP1 cell noCPT, HepG2 tox, TDP1 cell CPT, TGFb inhibitor)
Cc1c(Cl)ccc2sc(N3CCN(C(=O)CCS(=O)(=O)c4ccc(F)cc4)CC3)nc12	TDP1 cell noCPT 0.46µM, TDP1 cell CPT 0.58µM, TGFb inhibitor 8.9µM (no result: IL1B secr inh)
CCCCCCCCN1C(=O)[C@H](CC(=O)NCCc2ccccc2OC)C[C@@]2(C(=O)OC)CCCCC=C12	IL1B secr inh -69.9, TDP1 cell noCPT inconclusive, TDP1 cell CPT inconclusive (no result: HepG2 tox, TDP1 block, TGFb inhibitor)
COc1cc(OC)c(OC)cc1CNCCc1ccc(F)cc1	TDP1 cell noCPT 12µM, TDP1 cell CPT inconclusive
CNS(=O)(=O)c1ccc(-c2ccc(C=C3C(=O)NC(=O)NC3=O)o2)cc1	none (no result: TDP1 block)
COC(=O)C1=C(C)NC(C)=C(C(=O)OCC(C)=O)C1c1ccccc1[N+](=O)[O-] (stereo unspecified)	TDP1 cell noCPT 11.9µM, TDP1 cell CPT 18.8µM (no result: IL1B secr inh, HepG2 tox, TDP1 block, TGFb inhibitor)
CC(C)n1nc(-c2cc3cc(O)ccc3[nH]2)c2c(N)ncnc21	TDP1 cell noCPT 0.17µM, TDP1 cell CPT 0.094µM (no result: IL1B secr inh, HepG2 tox, TDP1 block, TGFb inhibitor)
COc1ccc2c(c1)NP(=S)(Oc1ccccc1)N2 (stereo unspecified)	TDP1 cell noCPT 14.6µM, TDP1 cell CPT inconclusive, TGFb inhibitor inconclusive
CC(C)(C)c1ccccc1O	none
O=C(Nc1ccc(OC(F)(F)F)cc1)Oc1ccccc1N1CCCCC1	TDP1 cell noCPT inconclusive, TDP1 cell CPT inconclusive, TGFb inhibitor 13µM
CCCCCCCCCC[Si](C)(C)CCC(=O)N[C@@H](Cc1ccc(C)cc1)c1ccccc1	TDP1 cell noCPT inconclusive, TDP1 cell CPT inconclusive (no result: IL1B secr inh, TDP1 block)
C[C@@H]1CN([C@@H](C)CO)C(=O)c2c(c3ccccc3n2C)-c2ccccc2CO[C@H]1CN(C)S(=O)(=O)c1ccc(C#N)cc1	TDP1 cell noCPT inconclusive, TGFb inhibitor inconclusive (no result: TDP1 block)
COc1ccccc1Cc1c(-c2ccc(F)cc2)nc2cc(C)c(Br)c(C)n12	TDP1 cell noCPT 23.1µM, TDP1 cell CPT inconclusive (no result: HepG2 tox, TDP1 block, TGFb inhibitor)
CCC(C)C(=O)OC1C(O)C2C(CN3CC(C)CCC3[C@]2(C)O)C2C[C@]34O[C@@]5(O)C(OC(=O)C(C)(O)C(C)O)CCC3(C)C5C(OC(C)=O)C(OC(C)=O)C4[C@@]21O (stereo partly specified)	none (no result: IL1B secr inh, HepG2 tox, TGFb inhibitor)
COc1ccc(CCNCc2ccc(Br)cc2)cc1OC	TDP1 cell noCPT inconclusive, TDP1 cell CPT 21µM (no result: TDP1 block)
COc1cc(OC)c(OC)cc1CNCCc1cccc(F)c1	TDP1 cell noCPT inconclusive (no result: TDP1 block)
Fc1ccc(CCNCc2ccc(Cl)c(Cl)c2)cc1	IL1B secr inh -53, HepG2 tox 13µM, TDP1 cell CPT inconclusive, TGFb inhibitor inconclusive
CN(C)S(=O)(=O)c1ccc(C(=O)NCCSc2c(-c3ccccc3)[nH]c3ccccc23)cc1	TDP1 cell noCPT 6.51µM, TDP1 cell CPT 6.51µM, TGFb inhibitor inconclusive (no result: IL1B secr inh)
O=C(N/N=C/C1C(=O)NC(=S)N(c2ccccc2)C1=O)c1cc(Br)c(O)c(Br)c1 (stereo unspecified)	TDP1 cell noCPT inconclusive, TDP1 cell CPT 16.4µM
Cc1nc2cc(-c3ccc(Cl)cc3)nn2c(C)c1CCC(=O)N1CCC2(CC1)OCCO2	TDP1 cell noCPT 20.6µM, TDP1 cell CPT 23.1µM (no result: TDP1 block)
COC(=O)Cn1cc(C=C2C(=O)N(C)C(=O)N(C)C2=O)c2ccccc21	none (no result: TDP1 block)
